TLR9-MyD88 block: blocks human TLR9 binding to MyD88; 0.21% of 340,000 active; AID 504734; CHO BLA complementation TLR9-MyD88, CCF4 FRET ratio; inhibition, % at 4.98 µM;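 active = inhibition above the mean over all tested compounds plus 3 SD, cut at about 21% in these data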
m5-HT2A agonist: agonists of mouse serotonin 5-HT2A receptor (HTR2A). P35363. CHO-K1 mHTR2A beta-arrestin complementation, luminescence; percent of 30 µM serotonin response. activation, % at 7.6 µM. 0.66% of 360,000 active. AID 624169;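 active = activation above a run cutoff, the mean activation of all tested compounds plus 3 SD, cut at about 14% in these data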
NOD2 RIPK2 PPI: inhibitors of human NOD2-RIPK2 interaction; CHO BLA complementation NOD2-RIPK2, CCF4 ratio; inhibition, % at 4.98 µM; 0.38% of 360,000 active; AID 624267; in the data active = inhibition above about 21%
Target sequence (O43353 whole entry, looked up): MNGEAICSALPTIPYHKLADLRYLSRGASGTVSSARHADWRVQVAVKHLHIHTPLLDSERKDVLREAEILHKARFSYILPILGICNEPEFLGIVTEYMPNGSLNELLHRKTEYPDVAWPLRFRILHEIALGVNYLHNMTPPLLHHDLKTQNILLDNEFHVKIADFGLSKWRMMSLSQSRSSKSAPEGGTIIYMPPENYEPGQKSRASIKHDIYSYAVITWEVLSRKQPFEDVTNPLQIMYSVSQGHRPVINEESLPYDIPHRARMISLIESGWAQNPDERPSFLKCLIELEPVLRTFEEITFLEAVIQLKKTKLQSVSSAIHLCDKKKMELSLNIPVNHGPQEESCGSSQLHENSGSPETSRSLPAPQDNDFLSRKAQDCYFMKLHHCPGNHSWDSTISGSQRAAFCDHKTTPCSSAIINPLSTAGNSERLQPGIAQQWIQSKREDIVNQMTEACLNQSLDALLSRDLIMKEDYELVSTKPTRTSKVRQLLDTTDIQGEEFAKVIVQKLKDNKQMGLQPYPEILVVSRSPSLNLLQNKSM
CRFBP-R2 block: CRF-BP/CRF-R2 complex antagonism; AID 588475; 0.59% of 350,000 active; HEK293 CRF-R2/CRF-BP, CRF-induced calcium fluorescence; inhibition, % at 11.8 µM;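 active = inhibition of the ligand-induced calcium signal above about 50% at the single tested concentration, limit read from the data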
ABHD5 PLIN5 PPI: inhibitors of human ABHD5-perilipin-5 interaction | Q00G26+Q8WTS1 | Split G. princeps luciferase complementation, luminescence, 4 h | inhibition, % at 4 µM | 0.78% of 360,000 active;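 active = inhibition above the mean inhibition across every tested compound plus 3 SD, cut at about 22% in these data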
TLR4 MyD88 comp: blocks binding of human TLR4 to MyD88; O00206+Q99836; HeLa CL3-4 TLR4/MyD88 BLA complementation, FRET ratio; inhibition, % at 8.4 µM; 0.18% of 200,000 active; in the data active = inhibition above about 25%
NOD2 RIPK2 conf: NOD2-RIPK2 interaction inhibition confirmed. shares compounds with NOD2 RIPK2 PPI. CHO cells, NOD2-RIPK2 BLA complementation, CCF4 FRET. inhibition, % at 4.98 µM. 70% of 1,200 active. AID 624370;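 active = mean inhibition across replicates above a set limit taken from the earlier primary screen, cut at about 21% in these data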
BLA counter: NOD2-RIPK2 counterscreen BLA reporter activity | shares compounds with NOD2 RIPK2 PPI | CHO BLA reporter, CCF4 FRET ratio | inhibition, % at 4.98 µM | 57% of 1,200 active | AID 624371;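 active = mean inhibition above the low-control mean inhibition plus three low-control SD, cut at about 11% in these data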
Numbers stand for hits; 0 = inactive; - = no result shown. Hits are enriched below; roughly 2.4% of the tested compounds scored in any of these assays.

SMILES	TLR9-MyD88 block	m5-HT2A agonist	NOD2 RIPK2 PPI	CRFBP-R2 block	ABHD5 PLIN5 PPI	TLR4 MyD88 comp	NOD2 RIPK2 conf	BLA counter
COc1ccc2c3c(cccc13)C(=O)CC2	0	0	26.8	0	0	-	0	0
Cc1ccccc1OCCn1ccnc1	0	0	0	0	0	-	-	-
O=C(NC1CCCCC1)C(c1ccccc1F)n1c(=O)c(-c2cc3ccccc3[nH]2)nc2ccccc21 (stereo not given)	-	0	45	-	0	-	42	66
Cc1ccc(S(=O)(=O)Nc2ccc3c(c2)nc(CCN2CCCC2)n3C)cc1	0	0	0	0	0	-	-	-
O=c1sc(/C=N/Nc2ccccc2)c(Cl)n1Cc1ccccc1	0	0	29	0	0	0	0	0
CC1(C)CC(=O)C(C=Nc2ccc(C(=O)c3ccccc3)cc2N=CC2=C(O)CC(C)(C)CC2=O)=C(O)C1	0	0	27	0	0	0	0	0
O=C(/C=C/N1CCOCC1)c1coc2ccccc12	0	0	29	0	0	0	0	0
O=C(Nc1cccc2c1CCCC2)c1cc(C2CCCCN2S(=O)(=O)c2cccs2)on1 (stereo not given)	-	0	0	-	0	-	-	-
Fc1cccc(Nc2c3c(nc4ccccc24)CCC3)c1	0	0	22	0	0	-	0	0
CCC(C)(C)n1nnnc1C(C(C)C)N(Cc1cccnc1)Cc1ccco1 (stereo not given)	0	0	0	0	0	0	-	-
Cc1cccc(C)c1NC(=O)C1(C)CSCC(=O)N1CCCn1ccnc1 (stereo not given)	-	0	0	-	0	-	-	-
C=CCN(c1ccccc1)S(=O)(=O)c1cccc(C(=O)OCC(=O)NC2CC2)c1	0	0	0	0	0	0	-	-
O=C(Nc1cnccn1)c1csc2ccccc12	0	0	33	0	0	0	0	0
N/C(=N\OC(=O)c1ccccc1)C(Cc1ccccc1)C(=O)NOC(=O)c1ccccc1 (stereo not given)	0	0	0	0	0	-	-	-
O=C(Nc1ccccc1)c1ccc(Nc2c([N+](=O)[O-])cc([N+](=O)[O-])c3ccccc23)cc1	0	0	0	0	0	0	-	-
Cc1ccc(-c2noc(N=O)c2NO)cc1	-	0	22.1	0	0	-	24.4	20.9
O=C(C(c1ccccc1)N1CCOCC1)N1CCOCC1 (stereo not given)	0	0	0	0	0	0	-	-
CN(C)CCCN(C(=O)c1ccc2c(c1)OCCO2)c1nc2cc3c(cc2s1)OCO3	0	0	0	0	0	-	-	-
O=c1c(O)c(-c2ccc(O)c(O)c2)oc2cc(O)ccc12	0	0	25	0	0	-	29	28
O=C(C#Cc1cccc([N+](=O)[O-])c1)c1ccccc1	0	0	27	-	30	0	77	17
CCOCCCNC(=O)/C(C#N)=C/c1ccc([N+](=O)[O-])o1	0	0	26	0	0	0	54	27
O=C(O)c1cc(Cl)ccc1-c1ccc(/C=C/c2cc(C(F)(F)F)[nH]c(=O)n2)o1	0	0	23	0	0	0	33	42
O=C1NN=C2CCCCCCC12 (stereo not given)	0	0	0	0	0	-	-	-
O=C1CC(N2CCN(Cc3ccccc3)CC2)C(=O)N1 (stereo not given)	0	0	0	0	0	0	-	-
O=C(CC[C@H]1O[C@@H](n2ccc(=O)[nH]c2=O)[C@H](O)[C@@H]1O)NCCc1c[nH]c2ccccc12	-	0	0	-	0	-	-	-
SMILES	TLR9-MyD88 block	m5-HT2A agonist	NOD2 RIPK2 PPI	CRFBP-R2 block	ABHD5 PLIN5 PPI	TLR4 MyD88 comp	NOD2 RIPK2 conf	BLA counter
CCC(C)(C)n1nnnc1C(C(C)C)N(Cc1ccco1)Cc1cc2cc3c(cc2[nH]c1=O)OCO3 (stereo not given)	0	0	44	0	0	0	0	0
O=C(Nc1ccc2c(c1)OCCO2)C(c1ccccc1)n1c(=O)c(-c2cc3ccccc3[nH]2)nc2ccccc21 (stereo not given)	-	0	48.2	-	0	-	40.9	63.6
COc1ccc2c(c1OC)c(=O)n1c3ccc(OC(C)C(=O)NCCCN4CCOCC4)cc3c3ccnc2c31 (stereo not given)	0	0	21	0	0	-	0	0
CCCCN(C)c1c(C)nc2ccc(C(=O)N(C)Cc3ccco3)cn12	-	0	0	-	0	-	-	-
O=C(NC1CCCCC1)C(c1ccc(C(F)(F)F)cc1)n1c(=O)c(-c2cc3ccccc3[nH]2)nc2ccccc21 (stereo not given)	-	0	41	-	0	-	36	66
CCCCNc1c(-c2ccc(OC)c(Sc3ccc(OC)cc3)c2)nc2cnccn12	0	0	28.0	0	0	-	32.8	37.3
Cc1ncsc1C(=O)N1N=C2/C(=C/c3ccccc3)CCCC2C1c1ccccc1 (stereo not given)	0	0	0	0	0	0	-	-
Cc1ccc2nc(N(CCCN(C)C)C(=O)CN3C(=O)c4ccccc4C3=O)sc2c1	0	0	0	0	0	0	-	-
C(=C\c1ccccc1)/CN1CCN(C(CCc2ccccc2)c2nnnn2-c2ccc3c(c2)OCCO3)CC1 (stereo not given)	-	0	0	-	0	-	-	-
CC(C)(C)CC(C)(C)NC(=S)Nc1ccc2nc(-c3ccccn3)c(-c3ccccn3)nc2c1	0	0	32	0	0	0	0	0
COc1ccc(C(C(=O)NC2CCCC2)n2c(C3CCN(C(C)=O)CC3)nc3ccccc32)cc1 (stereo not given)	-	0	0	-	0	-	-	-
Cc1ccc(NC(=O)Cn2ncc(Cl)c(Cl)c2=O)cc1S(=O)(=O)N1CCCCC1	0	0	34	0	0	-	43	10
O=C(NC1CCCCC1)C(c1cccc2ccccc12)n1c(=O)c(-c2cc3ccccc3[nH]2)nc2ccccc21 (stereo not given)	-	0	38	-	0	-	34	62
CSc1ccc(C(O)c2ncc(-c3ccc(F)cc3)[nH]2)cc1 (stereo not given)	-	0	0	-	0	-	-	-
CCCCCNC(=O)C(c1cccc2ccccc12)n1c(=O)c(-c2ccccc2)nc2ccccc21 (stereo not given)	-	0	0	-	0	-	-	-
CC(=O)Nc1ccc2c3c(cccc13)C(=O)N(c1ccccc1)C2=O	0	0	0	0	0	0	-	-
CCCNC(=O)C1(C)CCCN(C(=O)Cc2cccc(OC)c2)C1 (stereo not given)	-	0	0	-	0	-	-	-
COc1ccc(NC(=O)C(c2ccccc2)n2c(=O)c(-c3cc4ccccc4[nH]3)nc3ccccc32)cc1 (stereo not given)	-	0	46.8	-	0	-	42.3	65.2
CCOC(=O)c1c(C)[nH]c(C2=NNC(=Nc3ccc(OCC)cc3)SC2)c1C	0	0	35	0	0	0	0	0
COc1ccc(OC)c2sc(N(CCN(C)C)C(=O)/C=C/c3cccs3)nc12	0	0	21	0	22	-	38	0
CC1C(=O)N(Cc2cn(CCC3OCCCO3)nn2)CCS(=O)(=O)N1Cc1ccc(-c2ccccc2)cc1 (stereo not given)	0	0	0	0	0	-	-	-
C=CCN(CC=C)Cc1cc(=O)oc2ccc3ccccc3c12	-	0	0	-	0	-	-	-
